In PubChem BioAssay (NCATS):
Where “and” joins values, the source holds several entries; their conditions need not be identical. Equal entries are not always repeated. Results filed as inconclusive are left out. Calls of active or inactive are those of the source. The call rests on the fitted dose curve; in most records, active means well fitted cell-killing curve with a large enough effect; inconclusive means small, poorly fitted or top-dose-only effect, or effect the other way; inactive means no such curve, though single readings can be large or run the other way.

Test: Viability qHTS for spleen associated tyrosine kinase inhibitor (SYKi) naive MV4-11 cells (AID 1963823); further: nearly all actives have a fitted effect of over 40% in size
Settings: MV4-11 AML viability, CellTiter-Glo luminescence, 72 h; series mostly up to 45 µM; viability (% of control): at the top concentration
Text: Department of Medicine, Hematology/Oncology
University Hospital Frankfurt, Germany.
Trials have shown promising clinical activity of the selective SYK inhibitor entospletinib in patients with high expressing HOXA9/MEIS1 acute leukemias. As the development of resistance mechanisms is a common problem in the use of targeted drugs, we performed a chemical library screen to identify drug sensitivities in SYK inhibitor resistant AML cells. […] Glucocorticoids are potent immunosuppressants which work in part by inhibiting the transcription of cytokine genes.
Described herein is a viability screen to look for activity in the SYK inhibitor naive cell line against four NCATS compound libraries (MIPE 5.0, NPC, NPACT, and Kinase) totaling 11372 compounds. Active hits were reacquired for confirmation and further secondary assay testing.
SEQUENCE No. (e.g., 1, 2, 3, etc.); […] (e.g., Cells, Incubation, Reagent, etc.); VALUE; DESCRIPTION.
1; Media; 2uL; white, solid-bottom Corning assay plate.
2; Compounds; 23nL; Echo acoustic dispenser.
3; Cell; 5uL; 500 cells per well.
4: Incubation; 72hr; 37 C, 5% CO2, 95% humidity.
5; Reagent; 3uL; CellTiter-Glo reagent (Promega).
6; Incubation; 10min; room temperature.
7; Detection; Luminescence; ViewLux plate reader (PerkinElmer).
NOTES (numbers refer to Sequence numbers above
1. Quantitative high-throughput screening (qHTS) of small molecule compounds was conducted on naive SYKi MV4-11 cell line.
2. Twenty-three nanoliter of small molecule compounds were added to each assay plates using the Echo acoustic dispenser (Beckman Coulter).
3. Cells were seeded into the assay plates at a final density of 500 cells in 5uL of media per well using the Multi-drop Combi dispenser.
4. Plates were covered with stainless steel gasketed lids and incubated for 72 hours at standard cell culture conditions.
5. Viability was assessed by adding 3uL of CellTiter-Glo detection reagent (Promega).
6. Plates were covered with gasket lids and incubated for 10 minutes at room temperature.
7. Luminescence was measured on a ViewLux plate reader (PerkinElmer).
Potency means the concentration at half of the fitted maximal effect.

Compound	viability (% of control)	Potency
CC(=O)/C=C/C1(O)C(C)(C)CC(O)CC1(C)O (stereo not given)	67.4% (inactive)	
CC1(C)O[C@@H]2C[C@H]3[C@@H]4CCC5=CC(=O)C=C[C@]5(C)[C@H]4[C@@H](O)C[C@]3(C)[C@]2(C(=O)CO)O1	91.1% (inactive)	
COC1=CC(=O)O[C@@H](CCc2ccccc2)[C@@H]1O	88.2% (inactive)	
Cc1cn[nH]c1	77.7% (inactive)	
CC1CC(O)C2(OC1=O)OC1C(O)C3C4CCC5CC(OC6OC(CO)C(O)C(O)C6OC6OC(C)C(O)C(O)C6O)CCC5(C)C4CCC3(C)C1C2C (stereo not given)	63% [at 17.3 µM] (inactive)	
CCCCCCC[N+](CC)(CC)CCCCc1ccc(Cl)cc1		1.68 µM (active)
NCCCC[C@H](NC(=O)[C@@H](NC(=O)[C@H](Cc1c[nH]c2ccccc12)NC(=O)[C@H](CCCCN)NC(=O)[C@H](CCCCN)NC(=O)[C@H](Cc1c[nH]c2ccccc12)NC(=O)[C@H](Cc1c[nH]c2ccccc12)NC(=O)[C@H](CCCCN)NC(=O)[C@@H](N)CCCCN)C(c1ccccc1)c1ccccc1)C(N)=O		8.33 µM (active)
O=C(O)CCNc1cc(N2CCc3ccccc3CC2)nc(-c2ccccn2)n1		inactive
CN(C)CCCCCCNC(=O)c1cccc(-c2cc(O)c3ncccc3c2)c1		2.59 µM (active)
CC(=O)Oc1ccc(C2(c3ccc(OC(C)=O)cc3)Oc3ccccc3NC2=O)cc1		5.8 µM (active)
CN(C)CCN1C(=O)c2cccc3cc(NC(N)=O)cc(c23)C1=O		4.17 µM (active)
CC1(C)CC[C@]2(C(=O)O[C@@H]3O[C@H](CO[C@@H]4O[C@H](CO)[C@@H](O)[C@H](O)[C@H]4O)[C@@H](O)[C@H](O[C@@H]4O[C@H](CO)[C@@H](O)[C@H](O)[C@H]4O)[C@H]3O)CC[C@]3(C)C(=CCC4[C@@]5(C)CC[C@H](O[C@@H]6OC[C@@H](O)[C@H](O)[C@H]6O)[C@@](C)(C(=O)O)C5CC[C@]43C)[C@@H]2C1 (stereo not given in full)	83.1% [at 9.25 µM] (inactive)	
CC1(C(=O)O)CCCC2(C)C3CCC4CC3(CCC12)CC4(O)CO (stereo not given)	78% (inactive)	
CCN(CC)C(=O)N1CCN(C)CC1	98.2% (inactive)	
OC[C@H]1O[C@@H](OCc2ccccc2)[C@H](O[C@@H]2OC[C@@H](O)[C@H](O)[C@H]2O)[C@@H](O)[C@@H]1O	84.4% [at 17.3 µM] (inactive)	
Cn1cc[nH]c1=S	94% (inactive)	
CN(C)S(=O)(=O)c1ccc(NC(=S)N2CCC(C(O)(c3ccccc3)c3ccccc3)CC2)cc1		16.4 µM (active)
CCc1cc(-c2n[nH]c(C)c2-c2ccc3c(c2)OCCO3)c(O)cc1O		2.35 µM (active)
CCC(Cc1c(I)cc(I)c(N)c1I)C(=O)O (stereo not given)	76.2% (inactive)	
C=C(C=O)[C@]1(O)C[C@@]2(C)C(=CC1=O)C=C[C@H](OC(=O)/C=C/C=C/[C@H](C)CC)[C@@H]2C		1.12 µM (active)

Compound	viability (% of control)	Potency
Cn1ncnc1COc1nn2c(-c3cc(F)ccc3F)nnc2cc1C(C)(C)C	91% (inactive)	
C=CCc1cccc(/C=N/NC(=O)CN2CCN(Cc3ccccc3)CC2)c1O		7.42 µM (active)
COc1ccc2c(c1)C[C@H](C(=O)Nc1ccc(-c3cn[nH]c3)cc1OCCN(C)C)CO2		0.651 µM (active)
CC(=O)Oc1cc(C(C)C)c(OCCN(C)C)cc1C		0.0011 µM (active)
CC(C)Oc1ccc(-c2nc(-c3cccc4c3CCC4NCCC(=O)O)no2)cc1C#N (stereo not given)	73% (inactive)	
O=C(Nc1cc(Oc2cc(F)c(NC(=O)C3(C(=O)Nc4ccc(F)cc4)CC3)cc2F)ccn1)C1CC1		23.1 nM (active) and 59 nM (active)
CC(C)(O)CC(=O)NCCn1ccc2ncnc(Nc3ccc(Oc4cccc(C(F)(F)F)c4)c(Cl)c3)c21		14.6 µM (active) and 16.6 µM (active)
CCOc1ccc(-c2cc(NC(=O)c3c(F)cccc3F)c(C(=O)O)s2)cc1	25.2% (inactive)	
Nc1nc(-c2ccccc2)c(Br)c(=O)[nH]1	94.3% (inactive)	
C/C=C/C=C/C=C/C(=O)N(C)C(C(=O)NC(C)C(=O)N1CCCC1C(N)=O)C(C)C (stereo not given)	82.6% [at 17.3 µM] (inactive)	
CC/C=C/CC1=C(CCCCCCCC(=O)O)CCC1=O	59.7% (inactive)	
CCCCOC(=O)NS(=O)(=O)c1sc(CC(C)C)cc1-c1ccc(Cn2ccnc2)cc1		14.8 µM (active)
C/C(=C/CCC(CO)C1CCC2(C)C3CCC4C(C)(C)C(OC5OC(CO)C(O)C(O)C5O)CC(O)C45CC35CCC12C)COC1OC(CO)C(O)C(O)C1O (stereo not given)	63% [at 17.3 µM] (inactive)	
OCC1OC(Oc2cc(O)c3c(c2)OC(c2ccc(O)cc2)C(O)C3)C(O)C1O (stereo not given)	65.6% [at 17.3 µM] (inactive)	
C[N+](C)(C)CCOC(N)=O	102% (inactive)	
Cc1cc(C)cc(OCC2CNC(=O)O2)c1 (stereo not given)	76.2% (inactive)	
CC(=O)NC1=NN(C(C)=O)C(C)(c2ccccc2)S1 (stereo not given)		1.84 µM (active)
C[C@H]1[C@H](/C=C/c2ccc(-c3ccccc3C#N)cn2)[C@@H]2[C@@H](C)OC(=O)[C@@H]2C[C@@H]1C		8.2 µM (active)
COc1cc(O)cc2c1C(=O)OC(C)C2 (stereo not given)	68.5% (inactive)	
Cc1cc(Cl)ccc1OCCCC(=O)NO		14.8 µM (active)
